Results: PubChem BioAssay (Tox21)
Activity calls are given as the source filed them. Unless noted, calls follow the shape of the dose curve; as a rule, active = well fitted curve in the direction sought with a large enough effect in the repeat runs; inconclusive = weak or mixed curves; inactive = no such curve, though single readings can be large; an effect the other way counts as inactive or inconclusive.

Experiments:
[1] = qHTS assay for small molecules that induce genotoxicity in human embryonic kidney cells expressing luciferase-tagged ATAD5 (AID 651632); also: nearly all actives have a fitted effect of over 15% in size
Outline: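 HEK293T cells carrying a luciferase reporter tagged to ATAD5 were exposed to compound or DMSO vehicle for 16 hr at 37C, 5% CO2. Amplite was added, and after 30 min at room temperature luciferase activity was read as a marker of ATAD5 induction.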

[2] = qHTS assay for small molecule agonists of the p53 signaling pathway - cell viability (AID 651633; calls by dose curve;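 also: p53RE-bla HCT reporter cells with a stable beta-lactamase p53 reporter; nearly all actives have a fitted effect of over 30% in size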)
Outline: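 Viability counter-read: CellTiter-Glo luminescence (30 min, room temperature) in the same p53RE-bla plates. These plates had been exposed to compounds for 16 h at 37 C.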

[3] = qHTS assay for small molecules that induce genotoxicity in human embryonic kidney cells expressing luciferase-tagged ATAD5 - cell viability (AID 651634; calls by dose curve; also: nearly all actives have a fitted effect of over 25% in size; also: potency is read from the fitted curve at half-maximal effect)
Outline: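 HEK293T cells expressing luciferase-tagged ATAD5 were exposed to compound or DMSO for 15.5 hr at 37C, 5% CO2. Viability was then read as live-cell protease activity by CellTiter-Fluor fluorescence after 30 min at 37C.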

[4] = qHTS assay for small molecule disruptors of the mitochondrial membrane potential - cell viability (AID 720634; calls by dose curve;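 also: human HepG2 liver cancer cells; nearly all actives have a fitted effect of over 20% in size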)
Outline: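 HepG2 cells seeded overnight at 37 C, then exposed to compound or DMSO for 1 hr at 37 C, 5% CO2. m-MPI dye added, then CellTiter-Glo for 30 min at room temperature; viability read as ATP luminescence.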

[5] = qHTS assay to test for compound auto fluorescence at 590 nm (red) in HepG2 cells (AID 720674)
Outline: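 Red autofluorescence (Ex/Em 540/590 nm, Rose Bengal sodium equivalents) was measured in HepG2 cells, 2,000 per well in MEM plus 10% FBS, plated overnight at 37 C. Readings were taken 1 hr after adding 23 nL compound or DMSO, at 37 C and 5% CO2.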

[6] = qHTS assay to test for compound auto fluorescence at 535 nm (green) in HepG2 cells (AID 720675)
[7] = qHTS assay to test for compound auto fluorescence at 460 nm (blue) in HEK293 cells (AID 720678)
Outline: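 Blue read-out at excitation 405 nm and emission 460 nm follows overnight compound exposure of HEK293 cells at 37C in 5% CO2. Activity is given as auto fluorescence equivalency to triamterene.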

[8] = qHTS assay to test for compound auto fluorescence at 590 nm (red) in HEK293 cells (AID 720679)
Outline: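 Red channel, Ex/Em 540/590nm; signal expressed as equivalency to Rose Bengal sodium. HEK293, 2,000 cells/well, 10% dialyzed FBS; 23 nL compound pinned after 4-5 hr attachment; overnight 37C/5% CO2 before reading.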

[9] = qHTS assay to test for compound auto fluorescence at 535 nm (green) in HEK293 cells (AID 720680)
[10] = qHTS assay to test for compound auto fluorescence at 460 nm (blue) in HEK293 cell free culture (AID 720681)
Outline: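 Blue fluorescence (Ex 405/Em 460 nm, triamterene-equivalent) was read immediately after pin transfer of compound or DMSO into medium (DMEM, 10% FBS) without cells.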

[11] = qHTS assay to test for compound auto fluorescence at 535 nm (green) in HEK293 cell free culture (AID 720682)
Outline: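 No cells present: wells hold DMEM supplemented with 10% FBS, into which compound or vehicle is pinned. Green emission is then recorded (485 nm excitation, 535 nm emission) and scaled to fluorescein.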

[12] = qHTS assay to test for compound auto fluorescence at 590 nm (red) in HepG2 cell free culture (AID 720684)
Outline: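 Plate contents were MEM with 10% FBS plus test compound or DMSO, no cells. Fluorescence was recorded with 540 nm excitation and 590 nm emission.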

[13] = qHTS assay to test for compound auto fluorescence at 460 nm (blue) in HepG2 cell free culture (AID 720685)
Outline: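 Compound (23 nL) or DMSO pinned into cell-free MEM with 10% FBS; blue fluorescence read at 405/460 nm excitation/emission, expressed as auto-fluorescence equivalency to triamterene.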

[14] = qHTS assay to test for compound auto fluorescence at 535 nm (green) in HepG2 cell free culture (AID 720686)
[15] = qHTS assay to test for compound auto fluorescence at 460 nm (blue) in HepG2 cells (AID 720687)
Outline: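 Blue-channel autofluorescence (Ex/Em 405/460 nm, triamterene-equivalent) was measured after 1 hr compound exposure at 37 C, 5% CO2. Cells were HepG2, plated overnight at 37 C in MEM plus 10% FBS.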

[16] = target: Glucocorticoid receptor (Homo sapiens) (UniProt P04150); assay: qHTS assay to identify small molecule agonists of the glucocorticoid receptor (GR) signaling pathway (AID 720691; active = well fitted activation curve with a large enough effect in the signal ratio in the repeat runs, not every such curve was filed as active; inconclusive = weak or mixed curves, or effect the other way; inactive = no such curve, though single readings can be large or run the other way; the % refers to the signal ratio; also: potency is read from the fitted curve at half-maximal effect); settings: GR-bla HeLa, beta-lactamase reporter ratio, 18 h; activation: at 62.4 µM (top of the series)
Outline: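 GR-bla HeLa cells (beta-lactamase reporter under glucocorticoid response element) were plated 4 h at 37 C/5% CO2, given compounds in DMSO, and incubated 18 h at 37 C. LiveBLAzer B/G FRET substrate was added for 2 h at room temperature, then fluorescence intensity read.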

[17] = qHTS assay to test for compound auto fluorescence at 590 nm (red) in HEK293 cell free culture (AID 720683)
Outline: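 Red-channel autofluorescence of compounds in culture medium (DMEM, 10% FBS), no cells, measured at 540/590 nm. Rose Bengal sodium is the reference fluorophore for equivalence.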

[18] = target: Glucocorticoid receptor (Homo sapiens) (UniProt P04150); assay: qHTS assay to identify small molecule antagonists of the glucocorticoid receptor (GR) signaling pathway (AID 720692; active = well fitted inhibition curve with a large enough effect in the signal ratio in the repeat runs, not every such curve was filed as active; inconclusive = weak or mixed curves, or effect the other way; inactive = no such curve, though single readings can be large or run the other way; the % refers to the signal ratio; also: potency is read from the fitted curve at half-maximal effect)
Outline: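 GR-bla HeLa cells (beta-lactamase reporter under glucocorticoid response element) were pre-plated 4 h at 37 C, treated with compounds plus 5 nM dexamethasone (final) for 18 h, then read by LiveBLAzer B/G FRET fluorescence after 2 h.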

Measured: Potency

Chain of Glucocorticoid receptor (Homo sapiens) (P04150 whole entry, looked up): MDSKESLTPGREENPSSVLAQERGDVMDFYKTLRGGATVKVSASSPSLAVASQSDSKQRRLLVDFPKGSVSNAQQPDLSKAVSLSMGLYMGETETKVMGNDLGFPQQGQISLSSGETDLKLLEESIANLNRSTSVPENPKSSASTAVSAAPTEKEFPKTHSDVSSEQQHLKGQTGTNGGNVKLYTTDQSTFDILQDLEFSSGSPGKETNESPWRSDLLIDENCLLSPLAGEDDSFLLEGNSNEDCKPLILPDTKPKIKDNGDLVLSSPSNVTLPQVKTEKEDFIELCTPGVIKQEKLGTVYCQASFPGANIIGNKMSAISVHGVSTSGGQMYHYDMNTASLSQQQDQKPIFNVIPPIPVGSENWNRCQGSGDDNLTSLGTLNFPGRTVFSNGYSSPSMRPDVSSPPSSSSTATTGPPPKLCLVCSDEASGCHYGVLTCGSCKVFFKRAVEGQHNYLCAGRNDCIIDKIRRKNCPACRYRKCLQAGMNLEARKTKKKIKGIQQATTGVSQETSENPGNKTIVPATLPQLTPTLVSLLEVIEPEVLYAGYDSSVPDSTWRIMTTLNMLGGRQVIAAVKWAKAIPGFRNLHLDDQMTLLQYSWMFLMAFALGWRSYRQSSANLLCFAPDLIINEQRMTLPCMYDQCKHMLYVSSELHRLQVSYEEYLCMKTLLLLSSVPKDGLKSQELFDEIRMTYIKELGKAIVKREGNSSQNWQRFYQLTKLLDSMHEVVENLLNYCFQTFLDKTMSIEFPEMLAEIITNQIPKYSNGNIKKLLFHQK

C[C@]12CCC(=O)C=C1CC[C@@H]1[C@@H]2[C@@H](O)C[C@@]2(C)[C@H]1CC[C@]2(O)C(=O)COP(=O)(O)O
active: [16] 0.674 µM [inconclusive]
inactive: [1] | [2] | [3] | [4] | [5] | [6] | [7] | [8] | [9] | [10] | [11] | [12] | [13] | [14] | [15]

COc1ccc(C2(C#N)CCC(C(=O)O)CC2)cc1OC1CCCC1 (configuration not stated)
inactive: [1] | [2] | [3] | [4] | [5] | [6] | [7] | [8] | [9] | [10] | [11] | [17] | [12] | [13] | [14] | [15] | [16] | [18]

CCN(CC)CCC(=O)N1c2ccccc2Sc2ccc(C(F)(F)F)cc21
inactive: [1] | [2] | [3] | [4] | [5] | [6] | [7] | [9] | [10] | [11] | [17] | [12] | [13] | [14] | [16]
active: [18] 23.9 µM

C[C@]12CCC(=O)C[C@@H]1CC[C@@H]1[C@@H]2CC[C@]2(C)C=CC[C@@H]12
inactive: [1] | [2] | [3] | [4] | [5] | [6] | [7] | [8] | [9] | [10] | [11] | [17] | [12] | [13] | [14] | [15] | [16] | [18]

CCN(CC)CCOc1ccccc1OC
inactive: [1] | [2] | [3] | [4] | [5] | [6] | [7] | [8] | [9] | [10] | [11] | [12] | [13] | [14] | [15] | [16]

CCN(CC)CCCC(C)Nc1cc(/C=C/c2ccccc2Cl)nc2cc(Cl)ccc12 (configuration not stated)
inactive: [1] | [2] | [3] | [4] | [5] | [6] | [7] | [8] | [9] | [10] | [11] | [17] | [13] | [14] | [15] | [16]

C[C@H]1[C@@H](OC(=O)CCC(=O)O)O[C@@H]2OC3(C)CC[C@H]4[C@H](C)CC[C@@H]1[C@@]24OO3
active: [3] 2.37 µM
inactive: [1] | [2] | [4] | [5] | [6] | [7] | [8] | [9] | [10] | [11] | [17] | [12] | [13] | [14] | [16]

CCC(Oc1ccccc1)C(=O)N[C@@H]1C(=O)N2[C@@H]1SC(C)(C)[C@@H]2C(=O)O (some centres not stated)
inactive: [1] | [2] | [3] | [4] | [5] | [6] | [7] | [8] | [9] | [10] | [11] | [12] | [13] | [14] | [15]

N[C@H](CCC(=O)O)C(=O)O
inactive: [1] | [2] | [3] | [4] | [5] | [6] | [7] | [8] | [9] | [10] | [11] | [17] | [12] | [14] | [15] | [16]

CN(C)CCC=C1c2ccccc2C(C)(C)c2ccccc21
inactive: [1] | [2] | [3] | [4] | [5] | [6] | [7] | [8] | [9] | [10] | [11] | [17] | [12] | [13] | [14] | [16]

CC1C(=O)CC2C3(C)CCC2(C(C)C(=O)O)C(=O)C13 (configuration not stated)
inactive: [1] | [2] | [3] | [4] | [5] | [6] | [7] | [8] | [9] | [10] | [11] | [17] | [12] | [13] | [14] | [15] | [16] | [18]

S=C=Nc1ccc(N=C=S)cc1
inactive: [1] | [2] | [3] | [4] | [5] | [6] | [7] | [8] | [9] | [10] | [11] | [17] | [12] | [14]

CO/N=C(\C(=O)N[C@@H]1C(=O)N2C(C(=O)O)=C(CSc3nnnn3C)CS[C@H]12)c1csc(N)n1
inactive: [1] | [2] | [3] | [4] | [5] | [6] | [7] | [8] | [9] | [10] | [11] | [17] | [12] | [13] | [14] | [16] | [18]
